Screens as filed in PubChem BioAssay.
In the library only some 5.3% were active in any assay of this set; here they are far more common.
Sfp PPTase inh: inhibitors of Bacillus subtilis Sfp phosphopantetheinyl transferase; Q9F4F7; Biochemical Sfp PPTase activity, qHTS; Potency, µM, hits mostly inhibitors; actives 3.5% (n = 310,000);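 note: the enzyme is Sfp with the accession as filed and its product quenches rhodamine fluorescence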
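Sfp 15 nM + cpd, 15 min RT; start w/ rhodamine-CoA 5 uM, BHQ-2-YbbR 12.5 uM (final); 50 mM Hepes pH 7.6, 10 mM MgCl2, 0.01% NP-40, 0.01% BSA; read 525/598 nm at 0 and 30 min.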
Coupling enz: coupling enzyme interference in Giardia aldolase counter-screen; coupling enzyme system counterscreen, AmpLite Red fluorescence; activity change, negative = inhibition, % at 58.2 µM, hits read low; actives 0.67% (n = 290,000); in the data active = activity change below about -30%
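Activity here indicates interference with the coupling reaction, not aldolase inhibition. Compounds at 57.5 uM final met coupling enzymes for 10 min at RT; substrate and AmpLite Red detection followed, with a 525/598 nm fluorescence read after 20 min.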
KDM4E inh: blocks human JMJD2E demethylase activity. actives 1.6% (n = 230,000). Potency, µM (series often up to 57.1 µM), hits mostly inhibitors. JMJD2E catalytic domain, FDH-coupled NADH fluorescence (FDH is formaldehyde dehydrogenase). AID 2147; active = well fitted inhibition curve with a large enough effect, not every such curve was filed as active; inconclusive = small, poorly fitted or top-dose-only effect, or another doubt; inactive = no such curve, though single readings can be large or run the other way; note: nearly all actives have a fitted effect of over 50% in size
Target sequence (B2RXH2 1-337 limits assumed): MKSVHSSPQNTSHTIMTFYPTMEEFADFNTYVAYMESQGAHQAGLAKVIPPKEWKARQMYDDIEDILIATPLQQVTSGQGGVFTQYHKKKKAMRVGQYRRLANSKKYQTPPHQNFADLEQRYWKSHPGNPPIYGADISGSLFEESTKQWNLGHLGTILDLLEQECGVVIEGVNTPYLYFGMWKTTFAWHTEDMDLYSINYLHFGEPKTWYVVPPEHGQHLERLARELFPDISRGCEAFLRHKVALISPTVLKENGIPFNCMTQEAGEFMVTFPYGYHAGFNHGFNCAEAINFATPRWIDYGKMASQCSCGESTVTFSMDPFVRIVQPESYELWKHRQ
Tau fluor cs: counter-screen for tau fibril formation inhibitors | tau K18 P301L Alexa594 fluorescence, heparin fibrillization | Potency, µM (top dose mostly 57.7 µM) | actives 0.93% (n = 280,000) | AID 1463; note: nearly all actives have a fitted effect of over 55% in size
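Human K18 P301L tau (15 uM unlabeled plus 0.24 uM Alexa 594-labeled, final) in 100 mM sodium acetate pH 7 was mixed with compound and 20 uM heparin and incubated 6 hr at 37 C.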
Tau fibril ThT: tau fibrillization inhibition (ThT binding); P10636; recombinant tau K18 P301L (four-repeat tau fragment), heparin-induced fibrillization, ThT fluorescence; Potency, µM (titrated, usually from 57.4 µM), usual class: inhibitors; actives 2.1% (n = 270,000); AID 1460; note: nearly all actives have a fitted effect of over 55% in size
Target sequence (P10636 561-689 P618L limits assumed): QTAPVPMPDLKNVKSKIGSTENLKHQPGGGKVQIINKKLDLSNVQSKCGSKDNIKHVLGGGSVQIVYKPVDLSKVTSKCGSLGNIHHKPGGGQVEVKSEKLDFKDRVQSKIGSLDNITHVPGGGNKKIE
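K18 P301L tau (15 uM + 0.24 uM Alexa 594-tagged), heparin 20 uM, NaOAc pH 7, 6 h 37 C; ThT 30 uM, 1 h RT, ex 450/em 510 nm.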
Tau fibril FP: blocks human tau fibril formation measured by polarization; P10636; K18 P301L tau heparin fibrillization, Alexa594 FP, 6 h; Potency, µM (titrated, usually from 57.7 µM), hits mostly inhibitors; actives 0.39% (n = 280,000); note: nearly all actives have a fitted effect of over 55% in size
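K18 P301L tau (15 uM unlabeled/0.24 uM Alexa 594-labeled, final) + compound + heparin 20 uM final; 100 mM NaOAc pH 7; 6 hr 37 C; ThT 30 uM final added, 1 hr RT; FP ex 555/em 632 nm.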
Of the large screens only hits and unclear results are named; the others gave an inactive call; ! = not active in a repeat; [ ] = remark or other dose. Unless noted, calls come from the whole dose curve; as a rule, active = well fitted curve in the direction sought with a large enough effect; inconclusive = small, poorly fitted or top-dose-only effect, or another doubt; inactive = no such curve, though single readings can be large; an effect the other way counts as inactive or inconclusive.

COc1cccc(NC2C=CS(=O)(=O)C2)c1 (stereo unspecified)	none
Cc1ccc(NNS(=O)(=O)c2ccc(C)cc2)cc1	Sfp PPTase inh 40µM, KDM4E inh 18µM, Tau fibril ThT 20µM, Tau fibril FP inconclusive (no result: Coupling enz)
COc1ccc(S(=O)(=O)N2CCC(n3c(C(F)(F)F)nc4cccnc43)CC2)cc1OC	none (no result: Sfp PPTase inh, Coupling enz, KDM4E inh)
CCc1c(C)sc2c1CCN(C(=O)Nc1cc(Cl)c(OC)cc1OC)C2c1ccccc1 (stereo unspecified)	none (no result: Sfp PPTase inh, Coupling enz, KDM4E inh)
N#Cc1c(C(F)(F)F)cc(=O)n2c1[nH]c1ccccc12	none (no result: KDM4E inh, Tau fluor cs, Tau fibril ThT, Tau fibril FP)
Nc1nn2c(C(F)(F)F)cc(=O)[nH]c2c1N=Nc1cccc(F)c1	KDM4E inh inconclusive, Tau fluor cs inconclusive, Tau fibril ThT 7.94µM
COc1ccccc1CNC(=O)C1CCCN(c2nnc(-n3c(C)ccc3C)s2)C1 (stereo unspecified)	Tau fibril ThT inconclusive (no result: Sfp PPTase inh, Coupling enz, KDM4E inh)
Nc1ccc2oc3ccc(N)cc3c(=O)c2c1	Tau fibril ThT 14µM
C#C[C@]1(O)CC[C@@H]2[C@H]3CCC4=CC(=O)CC[C@H]4[C@H]3C(=C)C[C@@]21CC	none (no result: Coupling enz, KDM4E inh, Tau fluor cs, Tau fibril ThT, Tau fibril FP)
CCOc1ccc(-c2cc(CCCC(=O)NCCc3cc(OC)c(OC)c(OC)c3)no2)cc1	Tau fibril ThT inconclusive (no result: Sfp PPTase inh, Coupling enz, KDM4E inh)
Cc1cc(N2CCOCC2)ccc1/C=C\[N+](=O)[O-]	Sfp PPTase inh inconclusive, Tau fluor cs inconclusive, Tau fibril ThT 11.2µM
COC(=O)[C@H]1O[C@@H](c2cc(OC)c(C)c(OC)c2OCc2ccccc2)[C@H](C)[C@@H]2O[C@]12C	none
Oc1cc(O)c2c(c1)O[C@H](c1ccc(O)c(O)c1)[C@H](O)C2	KDM4E inh 11µM! (no result: Tau fluor cs, Tau fibril ThT, Tau fibril FP)
O=C(NCc1ccc2c(c1)OCO2)c1nc(S(=O)(=O)Cc2ccccc2F)ncc1Cl	Sfp PPTase inh 25.1µM (no result: KDM4E inh, Tau fluor cs, Tau fibril ThT, Tau fibril FP)
O=C(Nc1ccccc1)Nn1cnnc1	none (no result: KDM4E inh, Tau fluor cs, Tau fibril ThT, Tau fibril FP)
Cc1ccc(NC(=O)CSc2nnc(-c3cnccn3)n2Cc2ccco2)cc1	Sfp PPTase inh 20µM
CC1CCC2C(=O)OC(CN=[N+]=[N-])CN2C1c1ccc(Br)cc1 (stereo unspecified)	none (no result: KDM4E inh)
CN(CCOC(=O)c1ccco1)Cc1ccccc1	none
CC1CCN(C(c2ccc(N(C)C)cc2)c2nnnn2C(C)(C)C)CC1 (stereo unspecified)	Sfp PPTase inh 20µM, KDM4E inh inconclusive, Tau fluor cs inconclusive, Tau fibril ThT 10µM
CC1=CC(=O)C=C(C)C1=NOc1ccccc1[N+](=O)[O-]	Sfp PPTase inh 5.62µM, Coupling enz -36.6, Tau fluor cs inconclusive, Tau fibril ThT inconclusive, Tau fibril FP inconclusive
O=c1c(-c2ccc(Cl)cc2)nc2cnc(N3CCNCC3)nc2n1Cc1ccc(F)cc1	Sfp PPTase inh 45µM (no result: KDM4E inh, Tau fluor cs, Tau fibril ThT, Tau fibril FP)
CCSc1ccccc1C(=O)Nc1ccc(S(=O)(=O)NC(C)=O)cc1	Sfp PPTase inh 25µM, Tau fibril ThT inconclusive
O=C(NC(=S)Nc1ccccc1[N+](=O)[O-])c1ccccc1	Sfp PPTase inh 28µM, Tau fluor cs inconclusive
Cc1cc(C)c2c(CC(=O)Nc3ccccc3C(F)(F)F)coc2c1	none (no result: Sfp PPTase inh, Coupling enz, KDM4E inh)
COc1cccc(Cn2c(=O)c(-c3ccc(Cl)cc3)nc3cnc(N4CCNCC4)nc32)c1	Sfp PPTase inh 40µM (no result: KDM4E inh, Tau fluor cs, Tau fibril ThT, Tau fibril FP)
COc1ccc(N2C(=O)C3CC(C)=C(C)CC3C2=O)c(OC)c1 (stereo unspecified)	none
CCN(CC)S(=O)(=O)c1ccc(NN)nc1	Sfp PPTase inh 13µM, KDM4E inh inconclusive, Tau fibril ThT inconclusive
S=C(Nc1ccccc1)Nn1cnnc1	Sfp PPTase inh 13µM, Tau fibril ThT inconclusive
O=C(NC1=C(Nc2ccc(Cl)cc2)C(=O)c2ccccc2C1=O)c1ccccc1	Sfp PPTase inh 56µM, Coupling enz -30, KDM4E inh inconclusive, Tau fluor cs inconclusive, Tau fibril ThT 18µM
CCOC(=O)CC1=NN(c2ccccc2)C(=O)C1	none
COc1cccc(Cn2c(=O)c(-c3cccs3)nc3cnc(N4CCOCC4)nc32)c1	none (no result: KDM4E inh, Tau fluor cs, Tau fibril ThT, Tau fibril FP)
COc1cccc(Oc2cn[nH]c2-c2ccc(OC)cc2O)c1	Tau fluor cs 14µM[quencher]
O=[N+]([O-])c1ccccc1NC(=S)N/N=C/c1ccc(O)c(O)c1	KDM4E inh 25µM, Tau fluor cs inconclusive, Tau fibril ThT 5.6µM
CCN(CC)S(=O)(=O)c1ccc(N/N=C/c2ccccc2OCC(=O)O)c([N+](=O)[O-])c1	Tau fibril ThT inconclusive
Cc1c(Br)c(=O)oc2c(Br)c(O)ccc12	KDM4E inh inconclusive
Fc1cnc(N/N=C/c2ccc(-c3ccc(Br)cc3)o2)nc1N1CCOCC1	KDM4E inh inconclusive, Tau fluor cs 13µM[quencher], Tau fibril ThT 10µM
Nc1ccc2nc(SCc3ccccc3F)sc2c1	Tau fluor cs 0.56µM[quencher], Tau fibril FP inconclusive (no result: Tau fibril ThT)
Cc1ccc(-c2cc3ncc(C(=O)c4cc(Cl)c(C)cc4O)cn3n2)cc1	Tau fibril FP inconclusive (no result: Sfp PPTase inh, Coupling enz, KDM4E inh)
CCN1CCN(Cc2ccc(NC(=O)c3ccc(C)c(NC(=O)c4c[nH]c5cc(C(F)(F)F)ccc5c4=O)c3)cc2C(F)(F)F)CC1	Sfp PPTase inh 79.4µM, Tau fibril ThT inconclusive, Tau fibril FP inconclusive
CC(=O)c1ccc(NC(=O)COC(=O)c2ccccc2N=Nc2ccc(N(C)C)cc2)cc1	none
CCOCCCNS(=O)(=O)c1ccccc1	none
Cc1cccc(-c2nc3ccccc3c(=O)n2NC(=S)N(C)C)c1	Sfp PPTase inh 31.6µM
CCCC[n+]1ccn(-c2nc3c([N+](=O)[O-])cccc3n2C)c1	none (no result: KDM4E inh, Tau fluor cs, Tau fibril ThT, Tau fibril FP)
N#Cc1c(NC(=O)c2ccccc2Cl)n(Cc2ccccc2)c2nc3ccccc3nc12	Coupling enz -38.6, KDM4E inh inconclusive, Tau fibril ThT 14.1µM, Tau fibril FP inconclusive
CC(C)C(=O)Nc1cccc(C(=O)Nc2nnc(C(F)(F)F)s2)c1	none (no result: Sfp PPTase inh, Coupling enz, KDM4E inh)
CCCOc1ccc(C(=O)Nc2ccc(NC(=O)c3ccccc3)c(Br)c2)cc1	Tau fibril ThT inconclusive (no result: Sfp PPTase inh, Coupling enz, KDM4E inh)
